Anthrax LF prot = blocks Bacillus anthracis lethal factor protease | inhibition, % at 10 µM | AID 588501 | hit rate 0.12% among 360,000 | multiplex microsphere protease cleavage assay, LF | P15917
BoNT-F LC inh = blocks Botulinum neurotoxin F light chain protease. Multiplex microsphere protease cleavage assay, flow cytometry. inhibition, % at 10 µM. hit rate 0.22% among 360,000. AID 588497; in the data active = inhibition above about 35%, passing the limit was not always enough; inconclusive = no clear call, values can overlap the other calls
Bead autofluor = counter-screen for toxin protease inhibitors: compound fluorescence | compound autofluorescence counterscreen, microsphere flow cytometry; stronger effect = higher value | AID 624483 | hit rate 3.1% among 360,000 | fluorescence intensity (test concentration not listed); in the data active = fluorescence intensity above about 16000; inconclusive = no clear call, values can overlap the other calls
BoNT-A LC inh2 = BoNT A light chain protease inhibition. inhibition, % at 10 µM. hit rate 0.17% among 360,000. multiplex microsphere protease substrate cleavage, flow cytometry
A number is an active result; – = inactive; ? = inconclusive; + = active, no number. Rows were chosen to be rich in hits. Some 3.5% of all compounds tested hit in one or more screens of this group. Cut-off read from the data, not from the text of the source, unless noted: active = inhibition above about 30%; inconclusive = no clear call, values can overlap the other calls; inactive = below that.

SMILES	Anthrax LF prot	BoNT-F LC inh	Bead autofluor	BoNT-A LC inh2
CC1C(=O)N2CCCc3cc(NC(=O)CC(C)(C)C)cc1c32 (stereo not drawn)	–	–	–	–
O=C(NC(=S)Nc1ccccc1)C1CCCCC1	–	–	–	–
Cn1c(SCc2cccc(Cl)c2)nc(C(F)(F)F)cc1=O	–	–	18749	–
COC(=O)Nc1ccc(OCc2ccccc2)cc1	–	–	–	–
COc1ccc(-c2cc(C(=O)Nc3c(C)nn(Cc4ccccc4)c3C)no2)cc1	–	–	24465	–
CN(C)c1ccc(/C=C/C=N/Nc2nc(N3CCOCC3)nc(N3CCOCC3)n2)cc1	–	–	–	–
Cc1csc(NC(=O)CSc2nc(=O)n(CCN(C)C)c3c2CCCC3)n1	–	–	?	–
Cc1ccccc1CSc1nnc(-c2cccs2)n1Cc1ccco1	–	–	–	–
CC(OC(=O)c1cn(-c2ccccc2)nc1-c1cccnc1)C(N)=O (stereo not drawn)	–	–	–	–
Cc1ccc(/C=C2\SC(=S)N(CCCC(=O)Nc3ccccn3)C2=O)cc1	–	–	–	–
COC(=O)c1ccccc1NC(=O)NCC1CCCO1 (stereo not drawn)	–	–	22874	–
CS(=O)(=O)N1CCN(c2ccc(NC(=O)c3ccc(-c4ccc(Cl)cc4)o3)cc2)CC1	–	–	17675	–
OC(c1ccccc1)C(Nc1ccccn1)c1ccccc1 (stereo not drawn)	–	–	–	–
Cc1cc(C(=O)COc2ccc(Br)cc2F)c(C)n1CC1CCCO1 (stereo not drawn)	–	–	–	–
Cc1cc(=O)oc2cc(OCC3CC(c4ccc(Br)cc4)=NO3)ccc12 (stereo not drawn)	–	–	19620	–
O=C(Nc1ccc2c(c1)CCCN2C(=O)c1ccccc1)c1ccccc1	–	–	–	–
CC1CCCCN1C(=O)c1cc(-c2ccc(Cl)c(Cl)c2)on1 (stereo not drawn)	–	–	22609	?
CSc1ccc(CNC(=O)Cc2ccc(NC(=O)C3=C(C)OCCS3)cc2)cc1	–	–	–	–
COc1cc(NC(=O)C2CCCCC2)c(OC)cc1NC(=O)CCC(=O)NCc1ccco1	–	–	22591	–
Cc1ccccc1Cn1c(C)nc2ccc([N+](=O)[O-])cc2c1=O	–	?	–	–
Cc1ccc(NC(=O)CN2C(=O)NC(C)(CC(C)C)C2=O)c(Br)c1 (stereo not drawn)	–	–	–	–
Cc1cc(NC(=O)CCC(=O)N2CCC3(CC2)OCCO3)no1	–	–	23557	–
O=C(O)CN1C(=O)C2(OCCCO2)c2ccccc21	–	–	23379	–
CCOc1ccc(-c2nnn(CCC(=O)O)n2)cc1OC	–	–	21762	–
CS(=O)(=O)Nc1ccc(OCc2ccccc2)cc1	–	–	24301	–
SMILES	Anthrax LF prot	BoNT-F LC inh	Bead autofluor	BoNT-A LC inh2
CC(C)CNC(=S)NC1CCCC1	–	–	20457	?
COc1ccccc1/C=C/C(=O)c1c2c(c(C)[nH]c1=O)CCCC2	–	–	21882	?
COc1cccc(NC(=O)c2oc3ccccc3c2NC(=O)C2CC2)c1	–	–	24287	?
N#Cc1nc(-c2ccco2)oc1NCCCN1CCOCC1	–	–	22603	–
Fc1ccc(-c2nnc(Cc3nnc(-c4ccc(F)cc4)o3)o2)cc1	–	–	22771	–
CCn1c(SCC(=O)Nc2cc(C)on2)nnc1-c1ccc(S(=O)(=O)N2CCN(C)CC2)cc1	–	–	24027	–
O=C(c1cc(-c2ccccc2)on1)N1CCN(c2ccccc2)CC1	–	–	–	–
COC(=O)c1cccc(NC(=O)Cn2cnc3ccccc3c2=O)c1	–	–	–	–
COc1nc(NC(C)(C)C)nc(Oc2ccc(=O)n(-c3ccccc3)n2)n1	–	–	21751	–
CCOC(=O)CNC(=O)COc1coc(CN2CCN(c3ccccc3F)CC2)cc1=O	–	–	–	38
O=C(O)CCNC(=O)CCCn1nnc2ccccc2c1=O	–	–	20247	–
Cc1ccc(C)c(NC2=NS(=O)(=O)c3ccccc32)c1	–	–	–	–
CCN(CC)C(=O)C1CCCN(C/C=C/c2ccccc2)C1 (stereo not drawn)	–	–	25287	–
COc1cc(C(=O)Nc2ccc(S(=O)(=O)N3CCc4ccccc43)cc2)cc(OC)c1OC	–	–	18077	–
O=C(COC(=O)c1ccc2c(c1)OCO2)NCc1ccc2c(c1)OCO2	–	–	?	–
CC(C)OCCCNC(=O)c1cc(S(=O)(=O)N2CCc3ccccc32)cn1C	–	–	–	–
CC(C)(C)c1ccc(OCC(=O)NC2CCS(=O)(=O)C2)cc1 (stereo not drawn)	–	–	19473	?
CCn1c(SCC(=O)Nc2nc(C)cs2)nnc1-c1ccncc1	–	–	–	–
Cc1ccccc1NS(=O)(=O)c1cc(C(=O)N2CCc3ccccc3C2)ccc1C	–	–	25113	?
Brc1ccc(-n2c(SCc3nc4ccccc4[nH]3)nnc2-c2ccncc2)cc1	–	–	–	–
CC(Oc1ccc2ccc(=O)oc2c1)C(=O)NC1CCN(Cc2ccccc2)CC1 (stereo not drawn)	–	–	–	–
Cc1cccc(C)c1OCCNC(=O)C(=O)NCc1ccco1	–	–	–	–
O=C(Nc1ccccc1)N1CCCC1	–	–	23605	–
CC1(C(=O)NS(=O)(=O)c2ccc(Cl)cc2)CCN1C(=O)c1ccc(C2CCCCC2)cc1 (stereo not drawn)	–	–	–	–
COc1ccc(CN(CC2CCCO2)C(=O)CN2C(=O)C(C)Oc3ccc(C)cc32)cc1OC (stereo not drawn)	–	–	–	–
SMILES	Anthrax LF prot	BoNT-F LC inh	Bead autofluor	BoNT-A LC inh2
CN(C)N1C(N)=C(C#N)C(c2cccc([N+](=O)[O-])c2)C2=C1CC(C)(C)CC2=O (stereo not drawn)	–	–	–	–
Cc1ccc(NC(=O)c2cccc(S(=O)(=O)N3CCN(c4ccc(F)cc4)CC3)c2)nc1	–	–	–	–
CC1(C)CC(=O)C2=C(C1)N(Cc1ccc(F)cc1)C(=O)C2(NC(=O)c1cccnc1)C(F)(F)F (stereo not drawn)	–	–	20986	?
O=C(c1cccc(Br)c1)c1cn(-c2ccccc2)nc1C(=O)c1ccccc1	–	–	24853	?
O=C1CCCc2c1[nH]c1ccc(CN3CCCCC3)cc21	–	–	23077	–
CCOC(=O)C1=C(C)NC(=S)NC1c1ccsc1 (stereo not drawn)	–	–	–	–
CCCNC(=O)c1cc(-c2ccc(OC)cc2)on1	–	–	16440	–
CCCCn1c(N)c(N(CCOC)C(=O)CN2C(=O)C3CCCCC3C2=O)c(=O)[nH]c1=O (stereo not drawn)	–	–	–	–
CCCNC(=O)c1cc(C2CCCCN2C(=O)c2ccc3ccccc3c2)on1 (stereo not drawn)	–	–	–	–
CSCC[C@H](N)C(=O)N1CCC(C(=O)N[C@H](C)C(=O)Nc2ccc(C(C)C)cc2)CC1	–	–	–	–
CCOC(=O)c1ccc(NC(=O)C2CCCN(S(=O)(=O)c3ccc(F)cc3)C2)cc1 (stereo not drawn)	–	–	24696	–
COc1ccccc1NC(=O)CN1CCC(c2nc3ccccc3[nH]2)CC1	–	–	–	–
CCOC(=O)[C@@H]1[C@H]2COc3ccccc3[C@H]2N2C(=O)N(c3ccccc3)C(=O)[C@]12C	–	–	–	–
